Assay results published in the supplement of paper PMC6555819.

Each sequence was assayed on VDR:RXRa (NR concentration 270 nM, RXRa partner concentration 90 nM) (assay: PBM binding z-score (relative to random genomic background probes); higher = stronger binding; sequences stand for … in GC…GCGATTGACAGCGTAGAATGAAGG).
Description: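 Protein-binding microarray (Agilent 4x180K custom design, double-stranded 60-nt probes: 5' GC cap, 34-nt variable region, 24-nt constant primer region; full probe sequence given). Purified or IVT nuclear receptor:RXRα heterodimers (3:1 NR:RXRα, mostly 270:90 nM) or homodimers were incubated for 1 h in PBS with 2% milk and no ligand, then detected with Alexa488 antibodies. Fluorescence from o1-orientation probes (~5 replicates averaged) was converted to z-scores against 500 random hg19 background probes. Variable regions are seed direct-repeat (DR0–DR5) sites, all their single-nucleotide variants and half-site ablations.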

Compared with CTTAGCAGGCCAATCTGGGTCACTCAAGGCTTGA, TTACCTAGGTGAAAGGTCGTTGATGCACGCCTTG is higher in PBM binding z-score: 0.462 for the first, 2.75 for the second.

Compared with TAGCCTAGGTCATGGGCCAGAATACCACGCGAAC, TCTCGGAGGACATGAAAGGTCAGAGCTCGACATC is higher in PBM binding z-score: 1.91 for the first, 2.81 for the second.

Going from TCTTGTAGATCAATAGAGGTTAACAAAGTGCGCT to ATCTAAAGGTCGACGAGGTGAGTATACACCGTTT, the PBM binding z-score rises from 2.2 to 5.21.

Compared with TCTTGTAGATTAAAGGTTAAGAAAGCCGAAGCCT, TCTTGTAGACCAGCAGGTTAAGAAAGCTGGCCAA is lower in PBM binding z-score: 1.09 for the first, 0.209 for the second.

Going from CTACCATGGTGAACAAGGTCGTTGATTACTATTC to TCTAGCAGGCCAGAGGGTCACTAAAGAGGTACGG, the PBM binding z-score falls from 3.04 to 1.24.

Going from TCGAGTAGGTTACGGGCATTCAGAATGGCGTCGA to CGATCTAGGTCAAGGACAGTGAATCTCCGCACGC, the PBM binding z-score rises from -0.46 to 0.643.

Going from TCGTATAGGTAATACAGGTGAAAGTCGGCATCTA to ATCTCGAGGTAACAAGTTCAGTGAAAGAGAGGAC, the PBM binding z-score rises from 0.991 to 2.63.

Going from CCGACTGGGGCAAAGGTTACCAAACTCAGTACGA to CCGACTGGGGCAAAAAGGTTACCATACCATCCGG, the PBM binding z-score falls from 1.91 to 1.28.

Going from AGTCAAAGTTCATCTAGGTAAGGTAAGATATGCT to CCTTACGGGTCAAGGTTATAGTACGGGTGGTACG, the PBM binding z-score falls from 4.6 to 3.62.

Compared with TCGAGTAGGATACCAATGGGGCATTCAGCTTTCT, CCTTACGGGTCACTCCAGGTTATAGGATCGGAGT is higher in PBM binding z-score: -0.497 for the first, 4.34 for the second.

First: TCTTGTAGATCAAAGGTTATGAAAGCCGAAGCCT
Second: GCAGACAGGTGACACGCAGGTAACTCAGGGTGGC
The PBM binding z-score of the first is higher: 1.25 for the first, -0.517 for the second.

First: TCGAGTAGGTTAGGGGCATTCCGAATGGCGTCGA
Second: CGTCCAAGGTCAGCAGGTCAGTGGAAGCGACGTG
The PBM binding z-score of the first is lower: 0.256 for the first, 3.82 for the second.

Compared with ACTATTAGTTGAGACGAGGGCAACCGATAGGTTG, TCTAGTTGGTCACGGAGGTCACACAGGACGGGTA is higher in PBM binding z-score: 0.889 for the first, 5.94 for the second.

Going from ATCGAAAGGTCGTGAGGTGAGCATACAGAAAGGC to GCGACTGGGGCAAAGCAGGTTCCCATAAGGTTGG, the PBM binding z-score falls from 3.19 to -0.543.

First: TCTGACAGGTGAAGGTAACTCAGGTACGCAGTCG
Second: TCTAGTTTGTCACGGAGGTCACACACGACGGGTA
The PBM binding z-score of the first is lower: 0.667 for the first, 4.63 for the second.

Compared with CCTTCTGGGCCATCAGGTCATTGATATCAACGTT, TCGCGTAGGTTAGTCGGGGCATTCAGCCAACATA is higher in PBM binding z-score: 1.81 for the first, 2.54 for the second.

Going from AGTATGAGGTTAAGATCAGGGAAACAGAATACAT to CAGCCTAGGTCGGGGCCAGTATAGGAGGAACGTT, the PBM binding z-score falls from 1.18 to -0.53.

Compared with GCAGACAGGCGAAACGCAGGTAACTCAGGGTGGC, AGTCAAAGTTCAGAACGAGGTAACGTAAAGCACG is higher in PBM binding z-score: -0.853 for the first, 2.86 for the second.

Compared with TTTGCTAGGTCAACGATGGTCAGCTAATCTGCTA, TGGATGAGGTTATAAGATCAGGGAACGTTGCAAA is lower in PBM binding z-score: 1.9 for the first, 1.04 for the second.

Going from GGGACTGGGGCATCAGCAGGTTACCATAACTTAA to TCTTGTAGATCAATAGAGGTTAAGAATGTGCGCT, the PBM binding z-score rises from 0.674 to 1.27.
